Pf Dd2 inh – blocks in vitro growth of P. falciparum Dd2; AID 1347417; Potency, µM (top dose mostly 28.9 µM), hits mostly inhibitors; P. falciparum Dd2 growth, SYBR Green, 72 h; 120,000 compounds, 4.3% hits; active means well fitted inhibition curve with a large enough effect; further: nearly all actives have a fitted effect of over 65% in size
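Readout: SYBR Green fluorescence, 485 nm excitation, 535 nm emission, after ~16 h lysis at 37C. Before that, Dd2-infected red cells (2.5% hematocrit) grew 72 h with compound, 29 uM top final concentration.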
Of the large screens only hits and unclear results are named; the others gave an inactive call. Shown is part of a subset that was picked to be rich in hits.

O[C@]12CCNC[C@H]1CN(Cc1ccc(C(F)(F)F)cc1F)CC2	none
COc1ccc(-c2oc3ncn4nc(-c5ccccc5C)nc4c3c2-c2ccc(OC)cc2)cc1	none
CCc1ccc2oc(C(=O)Nc3nonc3CC)c(C)c2c1	none
COCCN1CC(CO)C2(CCN(C(=O)COc3ccccc3)CC2)C1 (configuration not stated)	none
Cc1oc2c(c1C(=O)NCCc1ccncc1)CN(C)CC2	none
O=C(NCCCn1ccnc1)C1CCCN(c2nc(-c3ccccc3)nc3c2CCC3)C1 (configuration not stated)	none
CCOC(=O)C1=C(C)N=C2SC=C(CC(=O)Nc3cccc(OC)c3)N2C1c1cccc(OC)c1 (configuration not stated)	Pf Dd2 inh 11.2µM
COc1ccc(-c2nc(CN3CCC(C(=O)NCCCN4CCN(c5ccccc5F)CC4)CC3)c(C)o2)cc1OC	Pf Dd2 inh 10µM
C=CCN1CC2(CCC1=O)CCN(C(=O)[C@@H](O)Cc1ccccc1)CC2	none
Cc1nc2n(c1C(=O)Nc1cc(-c3ccc(F)cc3)[nH]n1)CCC(Nc1ccc(F)cc1)C2 (configuration not stated)	Pf Dd2 inh 8.9µM
COc1ccc(C(=O)Nc2c(C(=O)c3ccc(F)cc3)oc3ccccc23)cc1	none
CN1C[C@@H]2CCCN3CCC[C@@H]([C@H]23)[C@H]1CCCC(=O)NCCc1nc2ccccc2[nH]1	none
Cn1cnnc1-c1nn(C)c2c1CN(C(=O)c1n[nH]c(=O)c3ccccc13)CC2	none
FC(F)(F)CN1C2CCC1CN(c1nncc3ccccc13)C2	none
CCc1ccc(Oc2nc3c(C)cccn3c(=O)c2/C=C(\C#N)c2nc3ccccc3s2)cc1	none
O=C(CCC[C@@H]1[C@H]2CCCN3CCC[C@@H](CN1C(=O)c1cccnc1)[C@@H]23)N1CCCC1	none
CCOc1cccc(C(=O)Nc2ccc(NC(=O)c3ccc(Br)cc3)cc2)c1	none
CCOC(=O)c1ccc(N2C(=O)c3n[nH]c(-c4ccco4)c3C2c2ccc(O)c(OCC)c2)cc1 (configuration not stated)	none
CN(C)c1cccc(C(=O)NC2CCCN(c3cc(-c4ccccc4)[nH]n3)C2)c1 (configuration not stated)	none
COc1ccc(-c2ccc(NS(=O)(=O)c3ccccc3)cc2)nn1	none
Cc1ccc(NC(=O)CN2C(=O)CC(c3ccc(F)cc3)=Nc3ccccc32)cc1F	none
CCOc1ccc(-c2oc3ccccc3c(=O)c2O)cc1OCC	Pf Dd2 inh 10µM
Cc1nc2c(s1)CCCC2NC(=O)c1cc(-c2ccc(F)cc2)n[nH]1 (configuration not stated)	none
COc1cccc(OCc2nc3ccccc3n2Cc2ccccc2)c1	none
O=c1ccc2cc(S(=O)(=O)N3CCC4(CCCNC4)C3)ccc2o1 (configuration not stated)	none
Fc1ccc2nc(CO[C@H]3CN(Cc4ccncc4F)C[C@H]3F)[nH]c2c1	none
Cc1sc2ccn(C)c(=O)c2c1C(=O)NCc1ccc(F)cc1Cl	none
CC1=C[C@@H](CNC(=O)c2cccnc2)[C@H](C(C)C)C[C@H]1CC(=O)N1CCN(C)CC1	none
COc1cccc(/C=C/c2nc3ccccc3c(=O)n2-c2ccc(C)c(C)c2)c1OC	none
CCCn1nc(C)cc1CN(CC)C(=O)c1cc[nH]c1C1CCCNC1 (configuration not stated)	none
COc1cccc(C(=O)Nc2ccc3c(N4CCOCC4)ncnc3c2)c1	none
COC(=O)c1scc(-c2ccc(C)cc2)c1S(=O)(=O)Nc1ccc(F)cc1F	none
CCN(CC)c1cc(CCC(=O)NCc2ccc(Cl)cc2)ccn1	Pf Dd2 inh 5µM
CCN(CC)CCNC(=O)Nc1ccc2c(c1)N(Cc1ccccc1)C(=O)c1ccccc1S2	Pf Dd2 inh 4µM
CCc1ccc2nc(N(Cc3cccnc3)C(=O)c3ccc(C#N)cc3)sc2c1	Pf Dd2 inh 8.91µM
O=C(c1cc(F)ccc1F)N1CCC[C@H]1c1nc(-c2ccc(F)cc2)no1	none
CC(=O)c1cccc(NC(=O)Cn2c(N3CCc4ccccc4C3)nc(C)cc2=O)c1	none
CN(Cc1cc(C[C@@H]2C[C@H](NCc3ncc[nH]3)C2(C)C)no1)c1ccccc1	none
Cc1cccc2cc(C(=O)N3CCCC(Nc4ccc(F)cc4)C3)oc12 (configuration not stated)	none
COc1ccc(NC(=O)[C@@H]2C[C@@H](c3ccc(F)cc3)N([S+](=O)([O-])c3ccccc3)C2)cc1	Pf Dd2 inh 8.9µM
CCOc1ccc(Br)cc1S(=O)(=O)Nc1cccc(-c2ccc(OC)nn2)c1	none
O=C(N[C@H]1CCOC[C@H]1C1CCOCC1)c1ccccc1-c1ncc[nH]1	none
CCOCCCNC(=O)N1CCC(OC2CCN(S(C)(=O)=O)CC2)CC1	none
O=C(Cn1cc(SCc2ccccc2F)c2ccccc21)N1CCCCC1	none
O=C(Nc1ccc(F)c(Cl)c1)N1CCC(Oc2ncccc2C(=O)N2CCOCC2)C1 (configuration not stated)	none
CCOCC1(C)COc2ccc(C(=O)Nc3ccccc3)cc2N1 (configuration not stated)	none
Cc1nnc(N2CCC(C(=O)NC(C)C)CC2)c2nn(-c3ccccc3)c(C)c12	none
O=C1CCN(S(=O)(=O)c2ccccc2)CCCN(C(=O)CN2CCCCCC2)CCN1	none
COc1cccc(S(=O)(=O)N2CCN(C3CCN(C)C3=O)CC2)c1 (configuration not stated)	none
Cc1noc(C)c1S(=O)(=O)N1CC(N(CC(C)C)C2CCOCC2)C1	none
O=C(c1cc(COc2c(F)cccc2F)on1)N1CCCCC1CCc1ccccc1 (configuration not stated)	none
CSc1cccc(NC(=O)Nc2ccc(-c3nnc4n3CCCC4)cc2)c1	none
COc1ccc(CNC(=O)C[C@@H]2C[C@@H](C(C)C)[C@H](CC#N)C=C2C)cc1	none
O=C(c1ccc2ncccc2c1)N1CC2CC(C1)[C@H]1CCCC(=O)N1C2 (some centres not stated)	none
CCN(CC)c1cc(CCC(=O)NCCN(C)C2CCCCC2)ccn1	Pf Dd2 inh 1.6µM
CC1=C[C@@H](CNC(=O)Cn2cnnn2)[C@H](C(C)C)C[C@H]1Cc1nc2ccccc2[nH]1	none
O=C(CSc1nc2c([nH]c3ccccc32)c(=O)n1-c1ccccc1)Nc1ccc2c(c1)OCO2	Pf Dd2 inh 11µM
Cc1cc(O)c(C(c2ccccc2)N2CCN(C)CC2)c(=O)n1Cc1ccco1 (configuration not stated)	none
COc1cccc(-n2c(SCC(=O)Nc3cccc(C)c3)nc3c([nH]c4ccccc43)c2=O)c1	Pf Dd2 inh 10µM
COC(=O)[C@]1(C)N[C@H](c2cc(F)c(OC)c(Cl)c2)[C@@H]2C(=O)N(C)C(=O)[C@@H]21	none
COc1ccc(CN2CCC3(CC2)C(=NC2CCCC2)NC(=O)N3c2cc(F)cc(F)c2)cc1	none
COc1ccccc1OC1(C(=O)O)CCN(c2ncnc3[nH]ccc23)CC1	none
Cc1ccc(C2C=C(c3ccc(Cl)cc3)Nc3nc(NC(=O)c4ccco4)nn32)cc1 (configuration not stated)	Pf Dd2 inh 3.5µM
COc1cccc(CC(=O)N2CCC3(CC2)CC(N(Cc2ccccc2)C2CC2)CCO3)c1 (configuration not stated)	none
CCCN(CC1CCOC1)S(=O)(=O)c1ccc(C)c(Cl)c1 (configuration not stated)	none
COc1ccc(N2CCN(CCCNC(=O)Cn3c(-c4cccs4)cc4ccccc43)CC2)cc1	Pf Dd2 inh 11µM
O=C1CCCCC(C(=O)N2CCc3ccccc3C2)N1 (configuration not stated)	none
Cc1cc(C)c(Cn2c3ccccc3c3cnn(CC(=O)NC4CCCCCC4)c(=O)c32)c(C)c1	none
Cc1noc(C)c1-c1cc2cc(CO)oc2c(NCCN2CCOCC2)n1	none
O=C1Nc2ccc(-c3cccs3)cc2C(=O)N2CC[C@H](NS(=O)(=O)c3ccc(Cl)cc3)C[C@@H]12	none
COc1ccc(CN2CCC3(CC2)OC(=O)N(Cc2ccccc2C#N)C3(C)c2ccccc2)cc1O (configuration not stated)	none
Cc1cc(Cl)ccc1NC(=O)C1CN(S(C)(=O)=O)CC12CCCCC2 (configuration not stated)	none

Assay outcomes deposited in PubChem BioAssay by National Center for Advancing Translational Sciences (NCATS).
